# Key:
# Experiment in all cases: DAPPL (digital affinity profiling via proximity ligation, sequencing); 10 mM Tris-HCl pH 7.5, 50 mM NaCl, 1 mM DTT, 4% glycerol, room temperature, 30 min; GST-TFs on glutathione beads, 16-mer random dsDNA library, 0.1% formaldehyde crosslink after washing; high values mean tight binding
# [1] = target: T1, FLI1 (Homo sapiens, UniProt Q01543 1-452); conditions: protein: recombinant; tags: N-terminal GST; dsDNA, one strand shown
# T1 sequence: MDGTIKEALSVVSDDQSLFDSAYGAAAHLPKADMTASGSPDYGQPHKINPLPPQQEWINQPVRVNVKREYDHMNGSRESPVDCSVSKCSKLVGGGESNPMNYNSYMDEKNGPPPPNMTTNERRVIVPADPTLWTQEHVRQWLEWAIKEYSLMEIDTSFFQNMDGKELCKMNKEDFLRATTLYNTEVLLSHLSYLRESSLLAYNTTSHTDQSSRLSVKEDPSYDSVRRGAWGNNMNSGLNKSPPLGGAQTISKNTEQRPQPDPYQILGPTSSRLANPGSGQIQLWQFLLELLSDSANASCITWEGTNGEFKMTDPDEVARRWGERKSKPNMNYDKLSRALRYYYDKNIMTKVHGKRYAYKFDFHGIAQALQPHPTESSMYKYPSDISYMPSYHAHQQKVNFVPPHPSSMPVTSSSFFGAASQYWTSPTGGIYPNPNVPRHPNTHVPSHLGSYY
# In short: (§1)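 The binding signal reported is, for every hexamer, its read frequency for a factor over its read frequency for the tag-only sample. Reads came from pools of yeast-expressed, GST-fused human transcription factors on glutathione beads, barcoded with DNA and mixed with that sample, which were incubated with 200 nmole of a random double-stranded 16-mer DNA library in Tris/NaCl/DTT/glycerol buffer at room temperature for 30 min. After washing, the pools were crosslinked with 0.1% formaldehyde, proximity-ligated with BsaI/T4 ligase for 1 h at 37 °C, PCR-amplified and sequenced on an Illumina NextSeq500.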
# [2] = target: T2, ELK1 (Homo sapiens, UniProt P19419 1-428); conditions: protein: recombinant; tags: N-terminal GST; dsDNA, one strand shown
# T2 sequence: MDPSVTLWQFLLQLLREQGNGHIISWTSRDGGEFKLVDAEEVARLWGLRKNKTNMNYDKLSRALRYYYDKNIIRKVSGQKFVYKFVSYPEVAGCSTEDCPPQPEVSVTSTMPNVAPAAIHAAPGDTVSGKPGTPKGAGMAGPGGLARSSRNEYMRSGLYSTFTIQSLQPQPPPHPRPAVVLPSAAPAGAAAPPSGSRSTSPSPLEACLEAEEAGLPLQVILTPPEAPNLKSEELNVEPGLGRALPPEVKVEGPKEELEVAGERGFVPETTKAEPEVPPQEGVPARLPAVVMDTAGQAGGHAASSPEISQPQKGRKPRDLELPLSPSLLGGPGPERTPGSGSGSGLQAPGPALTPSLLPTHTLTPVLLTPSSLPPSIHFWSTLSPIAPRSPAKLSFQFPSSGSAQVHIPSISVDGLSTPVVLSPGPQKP
# In short: as §1
# [3] = target: T3, GABPA (Homo sapiens, UniProt Q06546 1-454); conditions: protein: recombinant; tags: N-terminal GST; dsDNA, one strand shown
# T3 sequence: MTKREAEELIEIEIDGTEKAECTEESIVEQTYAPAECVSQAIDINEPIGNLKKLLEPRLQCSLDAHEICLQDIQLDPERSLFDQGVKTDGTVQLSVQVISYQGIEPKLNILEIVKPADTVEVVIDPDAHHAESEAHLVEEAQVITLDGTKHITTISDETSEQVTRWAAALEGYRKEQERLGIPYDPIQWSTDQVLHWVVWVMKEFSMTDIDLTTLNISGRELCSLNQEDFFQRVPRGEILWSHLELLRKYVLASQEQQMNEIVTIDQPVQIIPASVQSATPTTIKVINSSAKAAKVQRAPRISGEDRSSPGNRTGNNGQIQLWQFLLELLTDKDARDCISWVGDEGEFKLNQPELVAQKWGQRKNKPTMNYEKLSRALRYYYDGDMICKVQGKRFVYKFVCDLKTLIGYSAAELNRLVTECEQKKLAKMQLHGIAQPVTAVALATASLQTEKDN
# In short: as §1
# [4] = target: T4, ERG (Homo sapiens, UniProt P11308 1-479); conditions: protein: recombinant; tags: N-terminal GST; dsDNA, one strand shown
# T4 sequence: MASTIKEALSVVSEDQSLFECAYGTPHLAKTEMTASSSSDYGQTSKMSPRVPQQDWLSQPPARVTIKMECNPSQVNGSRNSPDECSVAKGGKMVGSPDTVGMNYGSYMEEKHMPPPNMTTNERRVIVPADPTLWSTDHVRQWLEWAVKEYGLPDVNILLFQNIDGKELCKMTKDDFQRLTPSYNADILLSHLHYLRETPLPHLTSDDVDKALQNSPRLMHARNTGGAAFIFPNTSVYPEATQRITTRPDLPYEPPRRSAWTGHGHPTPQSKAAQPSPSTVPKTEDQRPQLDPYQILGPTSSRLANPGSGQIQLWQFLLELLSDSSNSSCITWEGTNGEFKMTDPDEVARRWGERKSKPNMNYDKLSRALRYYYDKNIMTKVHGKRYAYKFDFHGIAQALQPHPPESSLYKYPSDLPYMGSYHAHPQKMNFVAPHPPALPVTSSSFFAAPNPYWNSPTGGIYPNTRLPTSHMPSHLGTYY
# In short: as §1
# [5] = target: ELF1 (Homo sapiens, UniProt P32519 1-619); conditions: protein: recombinant; tags: N-terminal GST; dsDNA, one strand shown
# In short: as §1
# [6] = target: T5, EHF (Homo sapiens, UniProt Q9NZC4 1-300); conditions: protein: recombinant; tags: N-terminal GST; dsDNA, one strand shown
# T5 sequence: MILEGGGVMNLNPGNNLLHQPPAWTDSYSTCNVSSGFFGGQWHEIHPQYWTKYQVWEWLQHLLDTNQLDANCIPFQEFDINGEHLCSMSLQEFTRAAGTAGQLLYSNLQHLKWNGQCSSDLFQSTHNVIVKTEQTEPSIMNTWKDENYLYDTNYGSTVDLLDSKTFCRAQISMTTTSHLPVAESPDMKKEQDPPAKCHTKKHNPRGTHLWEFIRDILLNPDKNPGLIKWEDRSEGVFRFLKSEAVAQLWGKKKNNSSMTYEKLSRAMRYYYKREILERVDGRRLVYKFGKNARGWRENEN
# In short: as §1
# [7] = target: SPI1 (Homo sapiens, UniProt P17947 1-270); conditions: protein: recombinant; tags: N-terminal GST; dsDNA, one strand shown
# In short: as §1
# [8] = target: SPIB (Homo sapiens, UniProt Q01892 1-262); conditions: protein: recombinant; tags: N-terminal GST; dsDNA, one strand shown
# In short: as §1
# [9] = target: T6, ELK3 (Homo sapiens, UniProt P41970 1-407); conditions: protein: recombinant; tags: N-terminal GST; dsDNA, one strand shown
# T6 sequence: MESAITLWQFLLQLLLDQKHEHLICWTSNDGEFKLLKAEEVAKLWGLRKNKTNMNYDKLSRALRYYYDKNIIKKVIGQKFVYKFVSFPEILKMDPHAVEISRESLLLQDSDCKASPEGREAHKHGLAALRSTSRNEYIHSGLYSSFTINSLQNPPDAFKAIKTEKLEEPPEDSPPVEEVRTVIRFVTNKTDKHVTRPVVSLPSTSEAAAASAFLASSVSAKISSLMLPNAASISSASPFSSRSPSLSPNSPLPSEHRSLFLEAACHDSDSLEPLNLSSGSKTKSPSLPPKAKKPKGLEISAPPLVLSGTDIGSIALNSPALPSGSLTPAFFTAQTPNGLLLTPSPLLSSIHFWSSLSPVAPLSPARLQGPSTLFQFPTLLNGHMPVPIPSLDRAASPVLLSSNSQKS
# In short: as §1
# [10] = target: T7, FEV (Homo sapiens, UniProt Q99581 1-238); conditions: protein: recombinant; tags: N-terminal GST; dsDNA, one strand shown
# T7 sequence: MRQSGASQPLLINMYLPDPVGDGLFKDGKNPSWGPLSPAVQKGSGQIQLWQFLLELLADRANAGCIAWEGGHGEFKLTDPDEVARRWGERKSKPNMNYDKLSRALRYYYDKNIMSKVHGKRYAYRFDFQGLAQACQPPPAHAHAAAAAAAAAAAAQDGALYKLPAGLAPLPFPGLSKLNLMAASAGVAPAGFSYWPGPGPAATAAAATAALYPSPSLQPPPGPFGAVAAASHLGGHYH
# In short: as §1
# [11] = target: ETV5 (Homo sapiens, UniProt P41161 1-510); conditions: protein: recombinant; tags: N-terminal GST; dsDNA, one strand shown
# In short: as §1
# [12] = target: HSF1 (Homo sapiens, UniProt Q00613 1-529); conditions: protein: recombinant; tags: N-terminal GST; chain copies: 3; dsDNA, one strand shown
# In short: as §1
# [13] = target: T8, SPIC (Homo sapiens, UniProt Q8N5J4 1-248); conditions: protein: recombinant; tags: N-terminal GST; dsDNA, one strand shown
# T8 sequence: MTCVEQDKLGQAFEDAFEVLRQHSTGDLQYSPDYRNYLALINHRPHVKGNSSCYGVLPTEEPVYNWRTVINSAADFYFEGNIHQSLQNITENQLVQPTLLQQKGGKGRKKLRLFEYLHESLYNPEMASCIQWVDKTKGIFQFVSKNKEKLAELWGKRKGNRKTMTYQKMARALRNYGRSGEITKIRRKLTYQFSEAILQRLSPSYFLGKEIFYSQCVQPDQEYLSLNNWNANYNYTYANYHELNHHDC
# In short: as §1
# [14] = target: ELF4 (Homo sapiens, UniProt Q99607 1-663); conditions: protein: recombinant; tags: N-terminal GST; dsDNA, one strand shown
# In short: as §1
# [15] = target: T9, ELK4 (Homo sapiens, UniProt P28324-2 1-405); conditions: protein: recombinant; tags: N-terminal GST; dsDNA, one strand shown
# T9 sequence: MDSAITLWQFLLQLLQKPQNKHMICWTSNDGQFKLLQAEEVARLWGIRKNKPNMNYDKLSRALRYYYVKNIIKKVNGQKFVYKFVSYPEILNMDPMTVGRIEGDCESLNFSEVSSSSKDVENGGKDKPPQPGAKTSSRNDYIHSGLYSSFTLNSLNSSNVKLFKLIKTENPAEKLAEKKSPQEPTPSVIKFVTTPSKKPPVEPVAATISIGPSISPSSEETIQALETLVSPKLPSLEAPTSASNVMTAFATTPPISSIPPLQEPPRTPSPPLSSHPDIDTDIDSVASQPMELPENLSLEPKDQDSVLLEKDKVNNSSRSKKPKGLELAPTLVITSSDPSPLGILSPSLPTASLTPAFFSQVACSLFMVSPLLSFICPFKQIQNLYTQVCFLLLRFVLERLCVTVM
# In short: as §1
# [16] = target: T10, ETV2 (Homo sapiens, UniProt O00321 1-342); conditions: protein: recombinant; tags: N-terminal GST; dsDNA, one strand shown
# T10 sequence: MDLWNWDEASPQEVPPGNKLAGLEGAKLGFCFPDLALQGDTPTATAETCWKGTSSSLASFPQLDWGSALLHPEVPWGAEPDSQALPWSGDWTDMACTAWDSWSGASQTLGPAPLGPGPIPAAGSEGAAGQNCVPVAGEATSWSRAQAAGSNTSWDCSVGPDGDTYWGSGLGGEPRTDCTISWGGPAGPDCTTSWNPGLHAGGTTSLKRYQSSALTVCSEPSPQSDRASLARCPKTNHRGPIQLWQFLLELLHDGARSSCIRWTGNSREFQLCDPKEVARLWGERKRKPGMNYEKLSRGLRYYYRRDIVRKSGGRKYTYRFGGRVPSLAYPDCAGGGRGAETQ
# In short: as §1
# [17] = target: T11, ELF3 (Homo sapiens, UniProt P78545 1-371); conditions: protein: recombinant; tags: N-terminal GST; dsDNA, one strand shown
# T11 sequence: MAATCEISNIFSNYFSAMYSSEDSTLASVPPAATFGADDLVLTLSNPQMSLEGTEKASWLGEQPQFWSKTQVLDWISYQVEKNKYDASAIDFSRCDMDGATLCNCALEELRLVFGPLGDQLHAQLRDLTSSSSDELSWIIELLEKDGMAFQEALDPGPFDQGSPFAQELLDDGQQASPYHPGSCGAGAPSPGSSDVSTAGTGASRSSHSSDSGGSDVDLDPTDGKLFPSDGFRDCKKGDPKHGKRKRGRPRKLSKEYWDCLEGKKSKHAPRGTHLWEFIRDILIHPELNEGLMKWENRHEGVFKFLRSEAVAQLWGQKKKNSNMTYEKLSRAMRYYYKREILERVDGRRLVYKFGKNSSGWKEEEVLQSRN
# In short: as §1
# [18] = target: ETV1 (Homo sapiens, UniProt P50549 1-477); conditions: protein: recombinant; tags: N-terminal GST; dsDNA, one strand shown
# In short: as §1
# Sequence of ETV5 (P41161 whole entry): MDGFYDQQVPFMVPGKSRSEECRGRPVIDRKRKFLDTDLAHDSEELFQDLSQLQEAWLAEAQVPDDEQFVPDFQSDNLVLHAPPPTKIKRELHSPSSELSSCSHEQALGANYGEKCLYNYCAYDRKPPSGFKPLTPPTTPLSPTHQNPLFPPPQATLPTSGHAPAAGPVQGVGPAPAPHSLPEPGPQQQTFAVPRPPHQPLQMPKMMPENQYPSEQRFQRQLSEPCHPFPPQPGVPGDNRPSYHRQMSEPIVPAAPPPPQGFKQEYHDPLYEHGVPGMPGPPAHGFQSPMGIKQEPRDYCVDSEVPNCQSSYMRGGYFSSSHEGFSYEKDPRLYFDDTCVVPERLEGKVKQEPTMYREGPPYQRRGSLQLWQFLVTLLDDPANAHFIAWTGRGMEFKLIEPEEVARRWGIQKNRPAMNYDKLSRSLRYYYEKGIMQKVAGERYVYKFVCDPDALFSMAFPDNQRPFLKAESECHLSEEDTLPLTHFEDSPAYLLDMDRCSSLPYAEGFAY
# Sequence of SPIB (Q01892 whole entry): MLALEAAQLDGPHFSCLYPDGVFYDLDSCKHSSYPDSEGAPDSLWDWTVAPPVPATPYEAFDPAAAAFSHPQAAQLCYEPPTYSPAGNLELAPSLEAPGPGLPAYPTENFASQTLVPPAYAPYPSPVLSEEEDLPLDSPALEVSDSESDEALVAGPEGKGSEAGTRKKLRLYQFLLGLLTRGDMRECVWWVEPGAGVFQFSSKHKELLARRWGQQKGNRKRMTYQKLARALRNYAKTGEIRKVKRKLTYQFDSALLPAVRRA
# Sequence of HSF1 (Q00613 whole entry): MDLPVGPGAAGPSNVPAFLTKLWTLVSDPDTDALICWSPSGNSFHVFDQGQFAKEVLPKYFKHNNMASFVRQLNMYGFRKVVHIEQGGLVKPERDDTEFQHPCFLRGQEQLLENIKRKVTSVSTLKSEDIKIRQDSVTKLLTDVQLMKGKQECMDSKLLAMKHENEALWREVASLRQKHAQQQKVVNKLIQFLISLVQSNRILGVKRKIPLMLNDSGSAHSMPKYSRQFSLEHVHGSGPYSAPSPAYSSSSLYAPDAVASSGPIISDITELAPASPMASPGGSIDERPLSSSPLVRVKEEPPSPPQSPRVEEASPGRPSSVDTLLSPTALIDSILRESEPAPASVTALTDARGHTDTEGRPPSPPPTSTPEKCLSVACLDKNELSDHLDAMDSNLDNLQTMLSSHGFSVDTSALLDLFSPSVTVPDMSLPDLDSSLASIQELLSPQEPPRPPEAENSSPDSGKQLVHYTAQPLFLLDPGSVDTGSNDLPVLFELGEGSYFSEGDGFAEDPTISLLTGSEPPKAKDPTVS
# Sequence of ETV1 (P50549 whole entry): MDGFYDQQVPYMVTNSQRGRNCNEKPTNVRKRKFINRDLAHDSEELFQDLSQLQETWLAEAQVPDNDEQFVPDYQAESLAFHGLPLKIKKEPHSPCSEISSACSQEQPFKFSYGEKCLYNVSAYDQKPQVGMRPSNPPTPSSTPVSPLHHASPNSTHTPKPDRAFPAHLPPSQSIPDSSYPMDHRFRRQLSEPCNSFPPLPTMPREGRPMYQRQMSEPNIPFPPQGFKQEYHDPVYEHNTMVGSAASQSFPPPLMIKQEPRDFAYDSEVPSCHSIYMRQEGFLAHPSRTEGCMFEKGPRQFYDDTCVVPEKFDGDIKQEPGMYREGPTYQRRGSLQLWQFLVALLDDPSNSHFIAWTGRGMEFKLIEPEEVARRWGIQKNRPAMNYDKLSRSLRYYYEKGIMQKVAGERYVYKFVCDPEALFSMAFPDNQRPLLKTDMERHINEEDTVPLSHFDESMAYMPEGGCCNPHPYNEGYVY
# Sequence of ELF4 (Q99607 whole entry): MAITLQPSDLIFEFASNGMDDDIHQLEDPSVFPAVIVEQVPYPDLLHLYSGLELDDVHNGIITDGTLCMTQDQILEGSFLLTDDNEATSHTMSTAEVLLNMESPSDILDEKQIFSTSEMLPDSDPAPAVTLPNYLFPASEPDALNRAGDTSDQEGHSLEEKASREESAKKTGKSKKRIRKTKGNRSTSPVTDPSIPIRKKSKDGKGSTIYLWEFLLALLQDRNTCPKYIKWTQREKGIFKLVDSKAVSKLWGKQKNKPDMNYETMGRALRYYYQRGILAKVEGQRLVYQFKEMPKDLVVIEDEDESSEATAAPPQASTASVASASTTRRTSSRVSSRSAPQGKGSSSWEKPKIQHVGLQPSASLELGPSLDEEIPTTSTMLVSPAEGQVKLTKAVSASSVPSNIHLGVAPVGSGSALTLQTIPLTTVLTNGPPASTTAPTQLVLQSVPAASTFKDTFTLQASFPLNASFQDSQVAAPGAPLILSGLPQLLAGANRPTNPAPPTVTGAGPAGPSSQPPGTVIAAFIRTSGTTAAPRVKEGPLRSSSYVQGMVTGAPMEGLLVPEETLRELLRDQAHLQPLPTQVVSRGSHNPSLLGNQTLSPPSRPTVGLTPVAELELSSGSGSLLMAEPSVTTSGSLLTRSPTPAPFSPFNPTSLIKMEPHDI
# Sequence of ELF1 (P32519 whole entry): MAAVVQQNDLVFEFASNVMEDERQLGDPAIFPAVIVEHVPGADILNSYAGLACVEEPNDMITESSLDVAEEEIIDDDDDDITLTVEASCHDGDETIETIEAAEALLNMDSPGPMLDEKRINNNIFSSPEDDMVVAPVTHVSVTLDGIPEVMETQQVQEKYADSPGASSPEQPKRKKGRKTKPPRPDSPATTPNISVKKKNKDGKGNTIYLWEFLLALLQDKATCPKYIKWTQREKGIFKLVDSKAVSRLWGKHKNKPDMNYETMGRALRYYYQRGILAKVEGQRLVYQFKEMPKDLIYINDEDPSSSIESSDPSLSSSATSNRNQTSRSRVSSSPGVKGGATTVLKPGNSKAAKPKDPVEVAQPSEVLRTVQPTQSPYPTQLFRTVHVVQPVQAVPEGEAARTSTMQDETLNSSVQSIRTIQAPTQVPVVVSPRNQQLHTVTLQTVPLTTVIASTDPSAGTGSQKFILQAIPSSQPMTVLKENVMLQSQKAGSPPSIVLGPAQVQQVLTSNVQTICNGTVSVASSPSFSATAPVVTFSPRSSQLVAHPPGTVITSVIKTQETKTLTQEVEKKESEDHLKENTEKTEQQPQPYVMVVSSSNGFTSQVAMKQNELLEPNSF
sequence,measurement,setting,value
TGGCAC,binding signal,[1],"1.19 fold enrichment (6-mer frequency, TF over GST control)"
same,binding signal,[2],"1.23 fold enrichment (6-mer frequency, TF over GST control)"
same,binding signal,[3],"1.15 fold enrichment (6-mer frequency, TF over GST control)"
same,binding signal,[4],"1.27 fold enrichment (6-mer frequency, TF over GST control)"
same,binding signal,[5],"1.09 fold enrichment (6-mer frequency, TF over GST control)"
same,binding signal,[6],"1.26 fold enrichment (6-mer frequency, TF over GST control)"
same,binding signal,[7],"1.14 fold enrichment (6-mer frequency, TF over GST control)"
same,binding signal,[8],"1.18 fold enrichment (6-mer frequency, TF over GST control)"
same,binding signal,[9],"1.17 fold enrichment (6-mer frequency, TF over GST control)"
same,binding signal,[10],"1.31 fold enrichment (6-mer frequency, TF over GST control)"
same,binding signal,[11],"1.18 fold enrichment (6-mer frequency, TF over GST control)"
same,binding signal,[12],"1.03 fold enrichment (6-mer frequency, TF over GST control)"
same,binding signal,[13],"1.24 fold enrichment (6-mer frequency, TF over GST control)"
same,binding signal,[14],"1.25 fold enrichment (6-mer frequency, TF over GST control)"
same,binding signal,[15],"1.12 fold enrichment (6-mer frequency, TF over GST control)"
same,binding signal,[16],"1.24 fold enrichment (6-mer frequency, TF over GST control)"
same,binding signal,[17],"1.18 fold enrichment (6-mer frequency, TF over GST control)"
same,binding signal,[18],"1.11 fold enrichment (6-mer frequency, TF over GST control)"

# Reference: paper PMC7862700, “An all-to-all approach to the identification of sequence-specific readers for epigenetic DNA modifications on cytosine”
